Reference: PubChem BioAssay AID1628 (Sanford-Burnham Center for Chemical Genomics, 2009)
Hit rate of the full screen: of about 190,000 compounds, about 930 (0.49%) were called active. This is one part of the list. Potency and affinity values are given separately. Values without a mark were called inactive.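 How the source made its calls: active means z-score of insulin promoter reporter brightness in nuclei below -3 at 5 µM, with at least 500 cells counted; inconclusive means wells with under 500 cells, flagged as toxic or sparse; inactive means the rest.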

Test: insulin promoter down-regulators in MIN6 cells, imaging, high-content screening, mouse beta cells (AID 1628)
Conditions: MIN6 insulin promoter GFP reporter, at 5 µM, stronger effect = lower value

Row | SMILES | z-score
1 | O=C(CCNS(=O)(=O)c1ccc(Cl)cc1)NCc1cccs1 | 1.64
2 | CCn1c(SCC(=O)Nc2nc3ccc(OC)cc3s2)nc2c1c(=O)n(C)c(=O)n2C | -3.33 (active)
3 | O=S(=O)(c1cccs1)N1CCCc2ccccc21 | -3.97 (active)
4 | Cc1nc2[nH]c(=O)c3c(n2n1)NC1=C(C(=O)CC(C)(C)C1)C3c1ccccc1 (centres undefined) | -4.42 (active)
5 | COc1ccccc1NC(=O)CSc1nc2c(sc3ccccc32)c(=O)n1CCN(C)C | 2.23
6 | CC(C)(C)c1ccc(OCC(=O)Nc2ccc3c4c(cccc24)C(=O)NC3=O)cc1 | 5.3
7 | CCCN1C(=O)/C(=C/C=C2\N(CC)c3ccccc3C2(C)C)SC1=S | 12.5
8 | CCOC(=O)C(C(C)=O)C(c1ccc(OCCC(C)C)cc1)C(C(C)=O)C(=O)OCC (centres undefined) | 0.98
9 | COc1ccc2cc(/C(C)=N/NC(=S)Nc3cc(S(=O)(=O)N4CCOCC4)ccc3N3CCOCC3)ccc2c1 | -3.25 (active)
10 | Cc1cccc(NC(=O)Cn2cc([N+](=O)[O-])cn2)n1 | 2.86
11 | CCOC(=O)c1cc(C#N)c(SCC(=O)c2cc(C#N)c(SC)nc2C)nc1C | -4.9 (active)
12 | CCCn1c(CN2CCN(c3cccc(Cl)c3)CC2)nc2c1c(=O)n(C)c(=O)n2C | -6.4 (active)
13 | CC(C)CCn1c(CN(C)Cc2ccccc2)nc2c1c(=O)n(C)c(=O)n2C | -5.09 (active)
14 | COc1ccc(N(CC(=O)Nc2ccccc2C(=O)NCC(C)C)S(C)(=O)=O)cc1 | -3.31 (active)
15 | COc1ccccc1-n1c(N)cc(=O)nc1SCC(=O)Nc1cc(C)on1 | 2.37
16 | COCC(C)n1c(SCC(=O)NC(=O)Nc2ccc3c(c2)OCCO3)nc2ccccc2c1=O (centres undefined) | -4.52 (active)
17 | COc1cc(OC)c(OC)cc1/C=C1\Oc2cc(OS(C)(=O)=O)ccc2C1=O | 5.02
18 | O=C(/C=C/c1ccc2ccccc2n1)c1cc(Br)ccc1O | 4.36
19 | CN(C)c1ccc(/C=C/c2ccc3ccccc3n2)cc1 | 7.29
20 | CCN(CC)c1ccc(/C=C/c2cc(-c3ccccc3)c3ccccc3n2)cc1 | 15.3
21 | CSC1=NC(C)(C)CC2(C)Nc3ccccc3N12 (centres undefined) | -3.03 (active)
22 | C=CCn1c(=NC(=O)c2cc(-c3cccs3)nc3ccccc23)sc2cc(S(N)(=O)=O)ccc21 | 8.96
23 | Cc1ccc(/C=C/C(=O)O)cc1S(=O)(=O)NCCO | -4.14 (active)
24 | CCCN1CC=C2C(C#N)=C(N)C(C#N)(C#N)C(c3cccc(OC)c3OC)C2C1 (centres undefined) | 8.86

Row | SMILES | z-score
25 | CCN1/C(=C/c2cc[n+](CCCS(=O)(=O)[O-])c3ccccc23)Sc2ccccc21 | 6.08
26 | CCOCCCNc1nc2c(C)cccn2c(=O)c1/C=C1\SC(=S)N(CC(C)C)C1=O | 4.38
27 | NC(=NCc1ccc2c(c1)OCO2)NC(=O)c1ccccc1 | -3.43 (active)
28 | COc1ccccc1N1CCN(Cc2nc(N)nc(Nc3ccccc3)n2)CC1 | -3.17 (active)
29 | CCN(CC)c1ccc(/C=N/NC(=O)c2cccc(S(=O)(=O)N3CCOCC3)c2)c(O)c1 | -6.39 (active)
30 | CC(C)Cn1cc(C(=O)NC2CCN(Cc3ccccc3)CC2)c2c3ccccc3n(C)c2c1=O | -3.06 (active)
31 | CCOC(=O)N1CCC(N2CCN(S(=O)(=O)c3ccc4ccccc4c3)CC2)CC1 | -4.2 (active)
32 | CCOC(=O)C(C)c1nn(C)c(=O)c2ccccc12 (centres undefined) | -3.52 (active)
33 | Cc1nnc(NC(=O)c2sc3nc(-c4cccs4)cc(C(F)(F)F)c3c2N)s1 | 15.1
34 | CCOc1cc(C(=O)OCC(=O)NC(C)c2ccccc2)ccc1OCC(=O)N1CCOCC1 (centres undefined) | 2.57
35 | CCc1cc(C(=O)Cc2cnn(-c3ccccc3)c2)c(O)cc1O | 0.58
36 | CCN(CC)S(=O)(=O)c1ccc2[nH]cc(C(=O)NCCC3=CCCCC3)c(=O)c2c1 | -6.41 (active)
37 | Cc1csc(SCC(=O)Nc2cccc3nsnc23)n1 | -3.34 (active)
38 | Cc1ccc(NC(=O)CCn2cccc2)cc1Cl | 3.23
39 | O=c1ccc(NS(=O)(=O)c2ccccc2)cn1Cc1ccc(Cl)c(Cl)c1 | 4.35
40 | O=c1[nH]c2ccccc2c(O)c1O | -0.06
41 | Cc1cc(C)c(C#N)c(SCC2COc3ccccc3O2)n1 (centres undefined) | 3.48
42 | O=C(CSc1ccc2nnc(CCNC(=O)c3ccccc3)n2n1)Nc1ccccc1 | 2.32
43 | COc1ccc(OCC(=O)Nc2ccccc2C(=O)N2CCOCC2)cc1 | 1.77
44 | CCC(c1nnnn1Cc1ccco1)N(Cc1ccccc1OC)Cc1cc2cc(C)ccc2[nH]c1=O (centres undefined) | -4.61 (active)
45 | Cc1cc(N2CCOCC2)nc2ccc(NC(=S)N3CCCCC3C)cc12 (centres undefined) | 1.7
46 | Cc1ccc(-c2noc(CSc3nnnn3-c3ccccc3)n2)cc1 | 2.35
47 | Cc1ccc(/C=[N+](\[O-])c2ccc(N(C)C)cc2)c2nsnc12 | 4.9
48 | Cc1ccn2c(Nc3ccccc3C)c(-c3ccccn3)nc2c1 | -3.6 (active)

Row | SMILES | z-score
49 | CCCN1C(=O)/C(=C/c2c(NCCCOC(C)C)nc3c(C)cccn3c2=O)SC1=S | 11.2
50 | CCC(=O)Nc1ccc(C(=O)Cn2ncc(Cl)c(Cl)c2=O)cc1 | -3.05 (active)
51 | CC(=O)Oc1ccc2c(c1)Oc1cc(OC(C)=O)ccc1C21OC(=O)c2ccccc21 | 15.3
52 | O=c1[nH]c2ccc(NS(=O)(=O)c3ccc([N+](=O)[O-])cc3)cc2[nH]1 | 2.55
53 | O=c1c2ccccc2c(C=Nc2ccccc2O)c(O)n1-c1nccs1 | 4.35
54 | N#C/C(=C\C1=C(N2CCOCC2)C(=C\c2ccc(Cl)cc2)/CC1)C(=O)Nc1ccccc1F | 3.27
55 | O=C(/C=C/c1ccco1)NC(=S)Nc1ccccc1N1CCCC1 | 3.08
56 | CN(C)c1ccc(/C=C(/C#N)C(=O)NCc2ccccc2)o1 | 16.1
57 | Nc1c(C(=O)C2CC2)sc2nc(-c3cccs3)cc(C(F)(F)F)c12 | 15.5
58 | OC(CN1CCCCC1)CN(c1ccccc1)c1ccccc1 (centres undefined) | -4.02 (active)
59 | Cc1ccccc1NCC(=O)N/N=C/c1c[nH]c2ccccc12 | 4.05
60 | CC1(C)CCc2c([nH]c3ccccc3c2=O)O1 | 0.3
61 | CC(=O)CCc1c(C)c2cccc(C)c2[nH]c1=O | -0.43
62 | O=S(=O)(Nc1cc2nc3ccccc3nc2n1Cc1ccccc1)c1ccc(Cl)cc1 | 15.3
63 | CC(C)(C)c1cc(C(=O)NCc2cccnc2)ccn1 | 4.34
64 | CC(C)c1ccc(/C=N/NC(=O)c2cccc(Cl)c2)cc1 | -3.75 (active)
65 | C/C(=N\NC(=O)c1cc(-c2cccs2)nc2ccccc12)c1ccccn1 | -6.25 (active)
66 | CC1CCN(C(=O)CNS(=O)(=O)c2ccc(Br)s2)CC1 | 3.37
67 | CC(C)(O)C(O)COc1c2ccoc2cc2oc(=O)ccc12 (centres undefined) | -0.51
68 | N#C/C(=C/c1ccc(N2CCOCC2)o1)c1ccc(Cl)cc1 | 7.33
69 | CN1/C(=C\C=C(/C#N)C(=O)Nc2ccccc2F)C(C)(C)c2ccccc21 | 7.42
70 | c1ccc(-c2nnc3sc(CN4CCc5ccccc54)cn23)cc1 | -0.03
71 | CCCN1C(=O)S/C(=C\c2ccc(N3CCOCC3)o2)C1=O | 9.56
72 | Cc1cccc(NC(=O)C2CCCN(C(=O)NC3CCCCC3)C2)c1C (centres undefined) | -3.03 (active)

Row | SMILES | z-score
73 | O=C(CCSc1ccc(Cl)cc1)NN=C1CCCCCC1 | 3.37
74 | Cc1c(C(=O)N2CCOCC2)[nH]c2c1C(=O)CC(c1ccccc1Cl)C2 (centres undefined) | -3.07 (active)
75 | CCN(CCNC(=O)C1CCCN(S(=O)(=O)CC)C1)c1ccccc1 (centres undefined) | 3.08
76 | Cn1c(=O)c(N)c2c3c(c(Br)ccc31)C(=O)c1ccccc1-2 | 16.9
77 | Cc1n[nH]c(C)c1N1C(=O)c2cccc3c(N4CCCCCC4)ccc(c23)C1=O | 8.27
78 | CCn1cc(C(=O)NCCN(C)CCc2ccccc2)c(=O)c2cc(S(=O)(=O)N(C)C)ccc21 | 3.87
79 | CCCCn1c(SCC(=O)O)nc2ccccc21 | 3.5
80 | CCCOC(=O)c1ccc(NC(=O)c2cc(OC)c(OC)c(OC)c2Br)cc1 | -3.3 (active)
81 | COc1ccccc1NS(=O)(=O)c1cc(NC(=O)c2ccc(=O)[nH]c2)ccc1N1CCOCC1 | -4.48 (active)
82 | Cc1cc(C)c2nc(NNC(=O)c3ccc(S(=O)(=O)N4CCc5ccccc5C4)cc3)sc2c1 | -5.92 (active)
83 | COC(=O)c1nc2ccccn2c1F | 2.02
84 | OC(COc1cccc2ccccc12)CN1CCN(c2ccccc2Cl)CC1 (centres undefined) | 3.51
85 | COc1cc2c(cc1OC)C(C)=NCC2 | 0.45
86 | C/C(=N\NC(=O)c1cc(-c2ccccn2)nc2ccccc12)c1cccc([N+](=O)[O-])c1 | 4.2
87 | CCOC(=O)c1nnn(-c2nonc2N)c1-c1ccc(OC)cc1 | -5.06 (active)
88 | COc1ccc(CNC(=O)CN2CCC(C(=O)c3ccc(OC)cc3)CC2)cc1 | 1.22
89 | COc1ccc(S(=O)(=O)NCc2ccncc2)cc1OC | -3.36 (active)
90 | CC(O)c1nc2ccccc2n1CCOc1ccccc1 (centres undefined) | 1.64
91 | COc1ccc(N2CCN(C(=O)C3CCC(Cn4c(=S)[nH]c5ccccc5c4=O)CC3)CC2)cc1 (centres undefined) | -3.35 (active)
92 | Cc1ccccc1CN(c1ccc(C(=O)NCC2CCCO2)cc1)S(C)(=O)=O (centres undefined) | -4.88 (active)
93 | CN1CCS/C1=C/C=C1/SC(=S)N(Cc2ccccc2)C1=O | 12.1
94 | CC(C)CN1C(=O)/C(=C/c2c(N3CCc4ccccc4C3)nc3ccccn3c2=O)SC1=S | 16.9
